# In PubChem BioAssay (EPA / NIEHS):
# Calls of active or inactive are those of the source. The calls were made as follows: active = hit-call score of the fitted dose curve at least 0.9, where 1 is the maximum; inactive = score below 0.9.
# Assay: ATG_NF_kB_CIS: Attagene CIS-FACTORIAL HepG2 Assay for human Nuclear Factor Kappa B (NF-kB) (AID 2282991)
# Conditions: HepG2 Attagene cis-factorial NF-kB reporter mRNA; actives raise or lower the signal
# Method: ATG_CIS is a cell-based, multiplexed-readout assay that uses HepG2, a human liver cell line, with measurements taken at 24 hours after chemical dosing in a 24-well plate.ATG_NF_kB_CIS is one of 52 assay component(s) measured or calculated from the ATG_CIS assay. It is designed to make measurements of mRNA induction, a form of inducible reporter, as detected with fluorescence intensity signals by Reverse transcription polymerase chain reaction (RT-PCR) and Capillary electrophoresis technology.Data from the assay component ATG_NF_kB_CIS was analyzed into 1 assay endpoint. This assay endpoint, ATG_NF_kB_CIS, was analyzed with bidirectional fitting relative to DMSO as the negative control and baseline of activity. Using a type of inducible reporter, measures of mRNA for gain or loss-of-signal activity can be used to understand the reporter gene at the transcription factor-level as they relate to the gene NFKB1. Furthermore, this assay endpoint can be referred to as a primary readout, because this assay has produced multiple assay endpoints where this one serves a reporter gene function. To generalize the intended target to other relatable targets, this assay endpoint is annotated to the dna binding intended target family, where the subfamily is NF-kappa B.
# Human liver HepG2 cells are transiently transfected with multiple reporter transcription units (MRTUs) in 6-well plates using FuGene 6 reagent (Roche; 3 ml FuGene/1 mg DNA). The MRTU constructs are regulated by a cis-regulating element (promoter). […] A major difference between the CIS and TRANS system is that in CIS activities of endogenous TFs are measured, whereas the TRANS assay evaluates changes in activities of exogenous, chimeric NR-Gal4 proteins. […] At the end of 24 hour incubation, total RNA was isolated using TriZol reagent (Invitrogen). The isolated RNA is then reverse-transcribed using oligo(dT) primer and Mo-MLV reverse transcriptase (Invitrogen) with DNAse I (Ambion) treatment for 30 min. The one-tenth of the produced cDNA was amplified by PCR using Taq DNA polymerase (Invitrogen) and two reporter sequence-specific primers. The PCR products were fluorescently labeled by primer extension with 6-arboxyfluorescein (6-FAM) 5'-labeled reporter sequence-specific primer (2 min at 95 C, 20 s at 68 C and 10 min at 72 C) and these products were digested with 5U of HpaI (New England Biolabs) for 2h at 37 C. The fragments were purified using Qiaquick PCR columns (Qiagen), analyzed on an ABI 3130xL genetic analyzer (Applied Biosystems) with peak positions identified by using a set of X-rhodamine (ROX)-labeled MapMarker1000 molecular weight standards (BioVentures). The raw capillary electrophoresis data was processed using Attagraph software (Attagene).
SMILES,AC50,outcome
O=c1cc(-c2ccccc2)oc2ccccc12,82.3 µM (active),
CCCC(C)CCC(C)=O (stereo not given),,inactive
CCCCCCCCc1ccc(Nc2ccc(CCCCCCCC)cc2)cc1,,inactive
O=c1[nH]nc(-c2ccc([N+](=O)[O-])o2)o1,,inactive
C#CC1(O)CC[C@H]2[C@@H]3CCC4=CCCC[C@@H]4[C@H]3CC[C@@]21C (stereo not given in full),,inactive
O=C1CCCCCCCCCCC(=O)OCCO1,,inactive
OC1CCCCCCCCCCC1,,inactive
CCc1nccnc1C,,inactive
Cc1cc(O)c(Cl)c(C)c1Cl,,inactive
CCCNC(=O)NS(=O)(=O)c1ccc(Cl)cc1,,inactive
CCC(CO)CO,,inactive
COc1ccc(C(Cl)=C(c2ccc(OC)cc2)c2ccc(OC)cc2)cc1,,inactive
CN1C(=O)N(C)C(O)C1O (stereo not given),,inactive
CCCc1ccc(OC)cc1,,inactive
O=Nc1ccc(O)cc1,,inactive
CCCCC(CC)COCC1CO1 (stereo not given),,inactive
CCC(C)OC(=O)c1ccc(O)cc1 (stereo not given),,inactive
CC1(C)[C@H]2CC[C@]1(C)C(=O)C2,,inactive
CC(=O)Oc1ccc(C)cc1,,inactive
CCC(CC)C(=O)O,,inactive

SMILES,AC50,outcome
OCCCS,,inactive
Cc1ccc(C2OC[C@@H]3OC(c4ccc(C)cc4)O[C@H]([C@H](O)CO)[C@@H]3O2)cc1 (stereo not given in full),,inactive
CC(C)(Oc1ccc(C2CC2(Cl)Cl)cc1)C(=O)O (stereo not given),,inactive
Nc1ccc(N=Nc2ccccc2)c(N)n1,,inactive
C=CC(C)(CCC=C(C)C)OC(=O)CC(C)C (stereo not given),,inactive
O=c1[nH]c(=O)c2[nH]c(=O)[nH]c2[nH]1,,inactive
CCCCCCCCCCCSCC(=O)O,,inactive
CCCOCCOCCOCCO,,inactive
C=COCCCC,,inactive
C=CCOCC(O)CCl (stereo not given),,inactive
CCCCCCCC(C)=O,,inactive
CC(C)(c1cc(Br)c(OCCO)c(Br)c1)c1cc(Br)c(OCCO)c(Br)c1,,inactive
O=C1c2ccccc2C(=O)C1c1nc2ccccc2c(Br)c1O,28.4 µM (active),
Cc1cc(C)c(C(=O)O)c(C)c1,,inactive
S=C(NC1CCCCC1)NC1CCCCC1,,inactive
N=c1ccn2c(n1)O[C@H]1[C@H](O)[C@@H](CO)O[C@H]12,,inactive
CC1(C)S[C@@H]2[C@H](NC(=O)COc3ccccc3)C(=O)N2[C@H]1C(=O)O,,inactive
C=CC=CC=CCCCCC,,inactive
Cc1cccc(C(=O)O)c1,,inactive
CC(C)c1ccc(C#N)cc1,,inactive
